From PubChem
Rows were chosen to be rich in hits. Some 1.8% of all compounds tested hit in one or more screens of this group.
Akt phos inh – HTS Assay for Inhibitors of Akt Phophorylation: Primary Screen | Neuro2A IGF-stimulated pAkt S473 HTRF, 20 min; active compounds read low | activity change, % for hits at 50 µM | 360,000 compounds, 0.32% hits | AID 651550, 2012; in the data active = activity change below about -80%; inconclusive = mostly about -51% to -80%
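Single-point screen (50 µM final compound) in Neuro2A cells stimulated 20 min with 6 nM IGF at 37 deg C. After lysis, Ser473-phosphorylated Akt read by HTRF (ex 330 nm, em 615/665 nm) as the 665/615 ratio.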
BRCA1 expr act – qHTS Assay to Identify Small Molecule Activators of BRCA1 Expression. AID 624202, 2012. Potency, µM (highest dose often 46.1 µM), most hits filed as activators. 380,000 compounds, 1.1% hits. MCF7-BRCA1-FFLuc reporter, luminescence, 48 h; response scale: scaled: vehicle 0%, 10 µM genistein 100%; note: nearly all actives have a fitted effect of over 80% in size
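Quantitative HTS in MCF7 cells stably reporting BRCA1 expression via firefly luciferase. Compound treatment lasts 48 h at 37 °C in phenol-red free MEM. Activation is expressed relative to genistein at 10 microM and DMSO.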
MmCpn inh – Inhibitors of TCP-1 ring complex (TRiC) of Methanococcus maripaludis (MmCpn): qHTS. Chaperonin Mm-Cpn (Methanococcus maripaludis). 330,000 compounds, 0.031% hits. purified Mm-Cpn ATPase, ADP Transcreener TR-FRET. Potency, µM (series often up to 76.9 µM), usual class: inhibitors. AID 504842, 2011; note: nearly all actives have a fitted effect of over 80% in size
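Quantitative HTS used 25 nM Mm-CPN and 10 uM ATP in magnesium/KCl Tris buffer, pH 7.4, with 1 mM DTT. Hydrolysis ran 30 min at 37°C; ADP was read by HTRF.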
AT treatment – qHTS Assay for Identifying a Potential Treatment of Ataxia-Telangiectasia. 320,000 compounds, 0.19% hits. F2112 A-T fibroblasts, KAP-1 phosphorylation AlphaLISA; neocarzinostatin DNA damage 30 min before lysis. Potency, µM (top dose mostly 57.5 µM), usual class: activators; note: nearly all actives have a fitted effect of over 45% in size
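ATM-like activity read as KAP-1 phosphorylation via AlphaLISA donor/acceptor antibody pairs after lysis and 6 hr at 25C. Cells were ATM-null patient fibroblasts (F2112, hTERT), dosed 60 min, then exposed to the DSB inducer NCS for 30 min.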
CCT chaperon mod – High-Throughput Screening for Modulators of Cytosolic Chaperonin Activity. purified chaperonin ATPase assay, HTRF ADP detection, 30 min. activity change, % (test concentration not listed), hits read low. 360,000 compounds, 0.3% hits. AID 651819, 2012; in the data active = activity change below about -30%
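Enzyme 40 or 20 nM (batch-dependent) in Tris pH 7.4/KCl/MgCl2/DTT; cpd 76 uM single point; ATP 10 uM; 30 min 37 °C; Transcreener ADP HTRF detection, 30 min RT; ratio 665/615.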
Numbers stand for hits; - = inactive; ? = inconclusive; . = not tested or not shown; [ ] = another dose, or the depositor's remark. Unless noted, calls come from the whole dose curve; as a rule, active = well fitted curve in the direction sought with a large enough effect; inconclusive = small, poorly fitted or top-dose-only effect, or another doubt; inactive = no such curve, though single readings can be large; an effect the other way counts as inactive or inconclusive.

SMILES | Akt phos inh | BRCA1 expr act | MmCpn inh | AT treatment | CCT chaperon mod
O=C(NCCC1=CCCCC1)c1cc(COc2c(F)cccc2F)on1 | - | - | - | - | -
C(=C1/CCCC2=C1Nc1ncnn1C2c1ccccc1)/c1ccccc1 (stereo not given) | . | . | - | 40µM | .
CC(C)(C)C(=O)Nc1nc2c(s1)CN(Cc1ccccc1)CC2 | - | 8.91µM | - | - | -
C=CCn1c(N)c(C(=O)Nc2ccccc2OC)sc1=S | - | - | - | - | -
CCOc1ccc(/C=C/C(=O)Nc2ccccc2C(F)(F)F)cc1 | - | - | - | - | -
COc1cc(C2C(C(=O)c3ccco3)=C(O)C(=O)N2c2cc(C)on2)cc(Br)c1O (stereo not given) | -115% | - | - | - | -
CSc1ncccc1C(=O)Nc1ccc2c(c1)OCCO2 | - | - | - | 28.2µM | -
COc1ccc(OC)c(NC(=O)CN2C(=O)CCc3cc(S(=O)(=O)N4CCCCC4)ccc32)c1 | . | - | . | . | .
Cc1ccccc1CNC(=O)Cc1cccs1 | - | 12.6µM | - | - | -
CC(C)(C)n1nnnc1C(c1ccccc1)N1CCc2ccccc2C1 (stereo not given) | - | - | - | - | -57.4
O=C(Nc1ccc(SC(F)F)cc1)c1ccccc1F | - | ? | - | - | -
Cc1ccccc1CNC(=O)Cc1ccccc1[N+](=O)[O-] | - | 14.1µM | - | - | -
CSC1=C(C#N)C(CC(C)C)C2=C(CCCC2=O)N1 (stereo not given) | -118% | - | - | - | -
Cc1ccc(NC(=O)c2cc3ccccc3oc2=N)cc1 | - | - | - | ? | -
CN(C)c1cccc(C(=O)Nc2cccc(F)c2)c1 | - | - | - | - | -
COC(=O)c1ccc(NC(=O)Nc2ccc(F)cc2F)cc1 | - | 3.16µM | - | - | -
Cc1c(C(=O)N(CC(C)C)c2c(N)n(Cc3ccccc3)c(=O)[nH]c2=O)sc2nc3n(c(=O)c12)CCC3 | - | - | - | - | -
CCOC(=O)c1sc(-c2ccccc2)nc1C | - | - | - | - | -
Cc1ccccc1-c1nnc(SCc2ccccc2F)o1 | - | ? | - | - | -
COc1ccc(C(=O)c2ccccc2O)c(O)c1 | - | - | - | - | -
Cc1ccc(NC(=O)CCCSc2nc3ccccc3[nH]2)cc1 | - | - | - | - | -
CCOc1ccc(CCNC(=O)CCCn2c(=O)c3cccn3c3cccnc32)cc1OCC | . | - | - | - | -85.8
COc1cc(/C=N/NC(=O)/C(=C/c2ccccc2)CCO)ccc1O | - | - | - | - | -
COc1ccc(NC(=O)CSc2nc(-c3ccco3)cc(C(F)(F)F)n2)cc1 | . | - | . | . | .
Cc1cc(S(=O)(=O)N2CCCC(N(C)CCc3ccccn3)C2)c(C)cc1Cl (stereo not given) | . | - | - | - | -75
SMILES | Akt phos inh | BRCA1 expr act | MmCpn inh | AT treatment | CCT chaperon mod
Fc1ccccc1CSc1nnc(-c2ccccc2)o1 | - | 3.98µM | - | - | -
Cc1cc(/C=N/NC(=O)c2ccccn2)c(C)n1-c1cccc([N+](=O)[O-])c1 | - | 10µM | - | - | -
CCn1c(SCC(=O)c2ccccc2)nnc1-c1cnccn1 | - | 10µM | - | - | -
C=C1C=C(C(F)F)n2ncc(C(=O)NCc3ccccc3)c2N1 | . | - | . | . | .
c1ccc2c(c1)NC1(CCCCCC1)n1c-2nc2ccccc21 | - | 2.82µM | - | - | -
Cn1cccc1C(=O)OCC(=O)Nc1ccc2c(c1)OCCO2 | - | 2µM | - | - | -
Cc1ccc(NC(=O)c2ccc(C(C)(C)C)cc2)cc1[N+](=O)[O-] | - | 8.91µM | - | ? | -
O=C(CCc1nnc2ccc(NCc3ccccc3Cl)nn12)NC1CCCCC1 | - | - | - | - | -
CCN(C(=O)c1c(C)oc2ncn(CC(C)C)c(=O)c12)c1cccc(Cl)c1 | . | - | . | . | .
CCCNC(=O)CCSc1nc(-c2ccc3c(c2)OCO3)cc(C(F)(F)F)n1 | . | - | . | . | .
O=C(Cc1ccc(OCc2ccccn2)cc1)NO | . | - | . | . | .
O=C(CCCOc1ccc(Cl)cc1)Nc1nncs1 | -112% | - | - | - | -
COc1ccc(CCNC(=O)CN2C(=O)C3(OCCCO3)c3ccccc32)cc1OC | -90.5% | - | - | - | -
CC(C)Cn1c(SCC(=O)N2CCOCC2)nc2ccccc2c1=O | - | - | - | - | -
O=S(=O)(c1nccs1)N1CCN(c2nc(-c3cccs3)nc3ccccc23)CC1 | . | - | . | . | .
C[n+]1c(/C=C/c2ccc(N)cc2)sc2ccccc21 | . | - | . | . | .
CCOC(=O)Cc1c(C)nc2cc(-c3ccc(Cl)cc3)[nH]n2c1=O | - | - | - | - | -
COc1ccc(NC(=S)N2CCC(C(O)(c3ccccc3)c3ccccc3)CC2)cc1 | - | - | - | - | -
CCCN1C(=O)C2(c3ccccc31)c1c(oc3ccccc3c1=O)C(=O)N2CCCOC(C)C (stereo not given) | . | - | . | . | .
CCc1c(C)nc2cc(-c3ccc(OC)cc3)[nH]n2c1=O | - | 8.91µM | - | - | -
Cc1cnc2c(C)cccc2c1/C=C/c1ccc(N(C)C)cc1 | . | - | . | . | .
COc1ccc(-c2oc3cccnc3c2/C=C/c2ccc(OC)c(OC)c2)cc1 | - | - | - | 28.2µM | -
NC(=O)c1sc2nc3c(cc2c1N)CCC3 | - | 8.9µM | - | - | -
CC1CCCC(NC(=O)C2CCN(S(=O)(=O)c3cnc[nH]3)CC2)C1C (stereo not given) | - | - | - | - | -
NC(=O)C1CCN(c2nc(-c3cccs3)cs2)CC1 | . | 1.3µM | - | - | .
SMILES | Akt phos inh | BRCA1 expr act | MmCpn inh | AT treatment | CCT chaperon mod
CCCn1c(NC(=O)c2ccc(Br)cc2)nc2ccccc21 | -87% | - | - | . | -
O=C(Cn1c(=O)n(Cc2ccc(C(=O)NCc3ccc4c(c3)OCO4)cc2)c(=O)c2ccccc21)Nc1cccc(Cl)c1 | . | - | . | . | .
O=C(CCNC(=O)C1CCN(S(=O)(=O)c2ccccc2)CC1)NCc1ccc(Cl)cc1Cl | . | - | - | - | -
COc1ccc2cc(C(=O)NCc3ccco3)c(=Nc3ccc(C(=O)O)cc3)oc2c1 | -112% | - | - | - | -
COc1ccc(OCCSc2nc(N)cc(N)n2)cc1 | - | 11µM | - | - | -
Cc1ccc(-n2cnc3scc(-c4cccs4)c3c2=O)cc1 | - | - | - | . | -
CCC1(C)NC(=O)N(CC(=O)Nc2cc(C)on2)C1=O (stereo not given) | - | - | - | - | -
Cc1cc2c(c(=O)n1Cc1ccccc1)C1O[C@](c3ccsc3)(Cc3cc(C#N)ccc31)O2 | . | . | -[15.4 µM] | -[11.5 µM] | .
COc1ccc(CCNC(=O)Nc2ccc(F)cc2F)cc1OC | - | - | - | 10µM | -
O=C(CSc1ccccn1)Nc1ccc2c(c1)CCC2 | - | 10µM | - | - | -
Cc1cc(Br)ccc1OCc1nnc(-c2ccccc2)o1 | - | 13µM | . | . | -
CCn1nc(C(=O)OCC(=O)Nc2nc(-c3ccc(OC)cc3)cs2)c2ccccc2c1=O | - | 6.31µM | - | - | -
Cc1ccc(SCc2nc3ccccc3[nH]2)cc1 | - | 3.5µM | - | - | -
